Data taken from ChEMBL document CHEMBL1961873, “Compounds: GSK PKIS; Assays: Nanosyn kinase panel” (2012).

Experiments:
[1] = molecular target: T1, Inhibitor of nuclear factor kappa-B kinase subunit epsilon (Homo sapiens) (UniProt Q14164); conditions: at 1 µM;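 further: reported values are averaged percent inhibition figures against human IKKε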
T1 sequence (whole entry): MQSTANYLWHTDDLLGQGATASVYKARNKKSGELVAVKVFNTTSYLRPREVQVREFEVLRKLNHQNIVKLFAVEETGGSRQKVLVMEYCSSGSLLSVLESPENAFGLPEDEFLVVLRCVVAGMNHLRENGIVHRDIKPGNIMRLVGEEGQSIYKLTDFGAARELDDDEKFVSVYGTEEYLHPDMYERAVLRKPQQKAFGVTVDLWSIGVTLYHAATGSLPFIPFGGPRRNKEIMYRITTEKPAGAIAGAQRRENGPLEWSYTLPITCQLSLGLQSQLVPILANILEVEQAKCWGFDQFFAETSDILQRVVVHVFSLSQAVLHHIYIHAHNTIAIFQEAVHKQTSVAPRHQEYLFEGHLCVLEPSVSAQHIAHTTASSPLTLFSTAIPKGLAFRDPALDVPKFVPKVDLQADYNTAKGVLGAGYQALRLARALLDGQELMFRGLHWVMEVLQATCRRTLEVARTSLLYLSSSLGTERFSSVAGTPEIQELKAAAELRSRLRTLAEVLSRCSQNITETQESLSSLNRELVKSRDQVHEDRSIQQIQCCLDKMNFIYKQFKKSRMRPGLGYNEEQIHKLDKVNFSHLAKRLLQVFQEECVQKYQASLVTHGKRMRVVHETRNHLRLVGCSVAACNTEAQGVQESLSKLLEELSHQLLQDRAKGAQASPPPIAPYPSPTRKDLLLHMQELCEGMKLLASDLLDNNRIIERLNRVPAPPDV

[2] = molecular target: T2, Serine/threonine-protein kinase Nek1 (Homo sapiens) (UniProt Q96PY6); conditions: at 0.1 µM
T2 sequence (whole entry): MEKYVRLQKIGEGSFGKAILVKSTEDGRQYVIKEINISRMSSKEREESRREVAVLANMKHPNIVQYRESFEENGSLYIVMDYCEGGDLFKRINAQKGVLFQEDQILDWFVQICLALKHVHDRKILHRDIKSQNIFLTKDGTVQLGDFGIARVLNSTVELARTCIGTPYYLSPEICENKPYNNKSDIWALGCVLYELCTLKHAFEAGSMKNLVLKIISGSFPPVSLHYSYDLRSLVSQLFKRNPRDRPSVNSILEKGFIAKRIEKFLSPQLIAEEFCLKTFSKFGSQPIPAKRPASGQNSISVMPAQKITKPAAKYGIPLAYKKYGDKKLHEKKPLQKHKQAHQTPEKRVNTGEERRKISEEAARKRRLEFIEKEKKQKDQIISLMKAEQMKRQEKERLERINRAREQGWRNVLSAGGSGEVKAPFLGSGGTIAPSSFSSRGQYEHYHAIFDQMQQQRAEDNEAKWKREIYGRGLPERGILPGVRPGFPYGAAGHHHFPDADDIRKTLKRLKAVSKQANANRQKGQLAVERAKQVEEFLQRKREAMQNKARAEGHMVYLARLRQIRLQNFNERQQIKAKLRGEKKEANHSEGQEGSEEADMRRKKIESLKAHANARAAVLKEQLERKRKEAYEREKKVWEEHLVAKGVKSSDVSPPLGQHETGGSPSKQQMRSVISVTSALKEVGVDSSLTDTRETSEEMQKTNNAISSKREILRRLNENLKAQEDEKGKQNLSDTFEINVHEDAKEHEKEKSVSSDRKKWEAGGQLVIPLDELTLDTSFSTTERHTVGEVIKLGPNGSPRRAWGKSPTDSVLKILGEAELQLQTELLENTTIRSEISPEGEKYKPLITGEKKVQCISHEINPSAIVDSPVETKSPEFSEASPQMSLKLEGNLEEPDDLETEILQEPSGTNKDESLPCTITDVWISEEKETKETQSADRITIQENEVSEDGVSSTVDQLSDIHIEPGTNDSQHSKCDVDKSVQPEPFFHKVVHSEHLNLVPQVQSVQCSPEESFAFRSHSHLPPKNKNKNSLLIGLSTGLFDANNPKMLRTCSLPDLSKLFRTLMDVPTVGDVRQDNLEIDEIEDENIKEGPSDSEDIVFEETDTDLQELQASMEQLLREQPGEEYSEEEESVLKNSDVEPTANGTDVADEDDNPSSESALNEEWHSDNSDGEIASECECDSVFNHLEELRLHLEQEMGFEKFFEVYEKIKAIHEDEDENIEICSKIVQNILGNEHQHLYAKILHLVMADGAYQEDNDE

[3] = molecular target: T2, Serine/threonine-protein kinase Nek1 (Homo sapiens); conditions: at 1 µM
[4] = molecular target: T3, Serine/threonine-protein kinase Nek2 (Homo sapiens) (UniProt P51955); conditions: at 0.1 µM
T3 sequence (whole entry): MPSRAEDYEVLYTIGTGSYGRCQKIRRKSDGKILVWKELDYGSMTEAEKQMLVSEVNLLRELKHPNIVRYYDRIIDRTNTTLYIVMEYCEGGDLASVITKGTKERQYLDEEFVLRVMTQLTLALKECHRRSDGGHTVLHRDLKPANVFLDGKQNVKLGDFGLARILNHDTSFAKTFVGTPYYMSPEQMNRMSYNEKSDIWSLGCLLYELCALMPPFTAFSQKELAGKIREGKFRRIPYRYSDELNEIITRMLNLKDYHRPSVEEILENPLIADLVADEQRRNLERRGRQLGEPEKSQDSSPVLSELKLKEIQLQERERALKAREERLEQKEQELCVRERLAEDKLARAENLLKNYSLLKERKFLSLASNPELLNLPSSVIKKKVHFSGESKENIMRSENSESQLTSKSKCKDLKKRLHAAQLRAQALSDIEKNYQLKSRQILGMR

[5] = molecular target: T3, Serine/threonine-protein kinase Nek2 (Homo sapiens); conditions: at 1 µM
[6] = molecular target: Serine/threonine-protein kinase Nek6 (Homo sapiens) (UniProt Q9HC98); conditions: at 0.1 µM
Sequence of Serine/threonine-protein kinase Nek6 (Homo sapiens) (Q9HC98 whole entry): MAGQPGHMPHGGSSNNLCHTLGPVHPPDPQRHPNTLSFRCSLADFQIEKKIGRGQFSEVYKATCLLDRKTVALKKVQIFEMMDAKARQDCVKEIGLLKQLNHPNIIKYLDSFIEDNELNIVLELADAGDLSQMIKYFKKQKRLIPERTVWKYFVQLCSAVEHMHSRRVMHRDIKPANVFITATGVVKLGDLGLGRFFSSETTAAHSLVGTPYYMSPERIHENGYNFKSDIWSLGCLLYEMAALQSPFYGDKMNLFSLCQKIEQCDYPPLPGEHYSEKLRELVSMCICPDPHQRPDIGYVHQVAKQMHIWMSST

[7] = molecular target: Serine/threonine-protein kinase Nek6 (Homo sapiens) (UniProt Q9HC98); conditions: at 1 µM
[8] = molecular target: Serine/threonine-protein kinase Nek7 (Homo sapiens) (UniProt Q8TDX7); conditions: at 0.1 µM
Sequence of Serine/threonine-protein kinase Nek7 (Homo sapiens) (Q8TDX7 whole entry, looked up): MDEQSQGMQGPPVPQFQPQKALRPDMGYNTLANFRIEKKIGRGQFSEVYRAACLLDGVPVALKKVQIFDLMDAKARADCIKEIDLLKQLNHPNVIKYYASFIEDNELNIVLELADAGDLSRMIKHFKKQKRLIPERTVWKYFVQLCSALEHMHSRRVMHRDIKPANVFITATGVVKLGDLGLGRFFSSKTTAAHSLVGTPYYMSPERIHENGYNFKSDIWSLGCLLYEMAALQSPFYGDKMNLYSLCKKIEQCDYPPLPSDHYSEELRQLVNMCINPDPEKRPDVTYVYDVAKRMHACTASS

[9] = molecular target: Serine/threonine-protein kinase Nek7 (Homo sapiens) (UniProt Q8TDX7); conditions: at 1 µM
[10] = molecular target: T4, Serine/threonine-protein kinase Nek9 (Homo sapiens) (UniProt Q8TD19); conditions: at 0.1 µM
T4 sequence (whole entry): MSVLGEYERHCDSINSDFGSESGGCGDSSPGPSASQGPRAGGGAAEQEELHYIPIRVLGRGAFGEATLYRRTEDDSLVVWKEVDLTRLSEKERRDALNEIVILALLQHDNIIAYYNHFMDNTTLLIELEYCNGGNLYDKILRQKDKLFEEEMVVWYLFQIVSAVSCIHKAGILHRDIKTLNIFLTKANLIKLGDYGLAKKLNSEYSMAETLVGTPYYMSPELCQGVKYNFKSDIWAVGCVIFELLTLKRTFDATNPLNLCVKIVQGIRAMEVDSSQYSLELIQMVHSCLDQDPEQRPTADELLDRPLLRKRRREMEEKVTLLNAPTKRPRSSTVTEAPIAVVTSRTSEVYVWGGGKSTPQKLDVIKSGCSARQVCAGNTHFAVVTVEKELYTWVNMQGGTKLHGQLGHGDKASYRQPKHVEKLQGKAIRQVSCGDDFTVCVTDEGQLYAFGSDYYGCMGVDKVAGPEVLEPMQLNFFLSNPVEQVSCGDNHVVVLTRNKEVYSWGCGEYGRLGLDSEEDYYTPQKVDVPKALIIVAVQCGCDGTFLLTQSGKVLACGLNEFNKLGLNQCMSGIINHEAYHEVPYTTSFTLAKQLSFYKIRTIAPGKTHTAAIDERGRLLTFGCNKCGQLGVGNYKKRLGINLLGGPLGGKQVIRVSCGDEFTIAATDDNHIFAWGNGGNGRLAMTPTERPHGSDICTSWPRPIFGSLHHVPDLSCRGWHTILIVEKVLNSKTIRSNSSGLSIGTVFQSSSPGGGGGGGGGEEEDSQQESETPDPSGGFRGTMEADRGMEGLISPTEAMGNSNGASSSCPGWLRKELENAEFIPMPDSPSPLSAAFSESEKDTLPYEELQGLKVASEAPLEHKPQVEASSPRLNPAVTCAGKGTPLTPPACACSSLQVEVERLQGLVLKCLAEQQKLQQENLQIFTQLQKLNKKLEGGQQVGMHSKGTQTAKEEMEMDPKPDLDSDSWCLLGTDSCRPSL

[11] = molecular target: T4, Serine/threonine-protein kinase Nek9 (Homo sapiens); conditions: at 1 µM
[12] = molecular target: Serine/threonine-protein kinase PLK1 (Homo sapiens) (UniProt P53350); conditions: at 0.1 µM
Sequence of Serine/threonine-protein kinase PLK1 (Homo sapiens) (P53350 whole entry): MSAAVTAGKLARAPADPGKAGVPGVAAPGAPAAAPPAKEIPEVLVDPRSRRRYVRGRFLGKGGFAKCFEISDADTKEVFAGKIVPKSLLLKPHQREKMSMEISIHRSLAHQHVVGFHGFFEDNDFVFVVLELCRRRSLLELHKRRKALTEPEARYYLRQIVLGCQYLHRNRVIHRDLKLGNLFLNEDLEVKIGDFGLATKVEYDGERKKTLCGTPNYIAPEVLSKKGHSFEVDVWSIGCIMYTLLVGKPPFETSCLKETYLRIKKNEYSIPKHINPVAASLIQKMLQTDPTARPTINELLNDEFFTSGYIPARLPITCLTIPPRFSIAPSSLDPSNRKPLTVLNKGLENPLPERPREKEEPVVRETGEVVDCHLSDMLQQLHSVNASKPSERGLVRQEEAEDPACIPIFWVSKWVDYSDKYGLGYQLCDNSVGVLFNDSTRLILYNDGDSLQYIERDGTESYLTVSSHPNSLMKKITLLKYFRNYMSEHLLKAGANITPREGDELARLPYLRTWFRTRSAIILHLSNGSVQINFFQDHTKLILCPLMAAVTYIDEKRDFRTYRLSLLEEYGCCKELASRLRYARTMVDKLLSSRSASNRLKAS

[13] = molecular target: Serine/threonine-protein kinase PLK1 (Homo sapiens) (UniProt P53350); conditions: at 1 µM
[14] = molecular target: T5, Dual specificity protein kinase TTK (Homo sapiens) (UniProt P33981); conditions: at 0.1 µM
T5 sequence (whole entry): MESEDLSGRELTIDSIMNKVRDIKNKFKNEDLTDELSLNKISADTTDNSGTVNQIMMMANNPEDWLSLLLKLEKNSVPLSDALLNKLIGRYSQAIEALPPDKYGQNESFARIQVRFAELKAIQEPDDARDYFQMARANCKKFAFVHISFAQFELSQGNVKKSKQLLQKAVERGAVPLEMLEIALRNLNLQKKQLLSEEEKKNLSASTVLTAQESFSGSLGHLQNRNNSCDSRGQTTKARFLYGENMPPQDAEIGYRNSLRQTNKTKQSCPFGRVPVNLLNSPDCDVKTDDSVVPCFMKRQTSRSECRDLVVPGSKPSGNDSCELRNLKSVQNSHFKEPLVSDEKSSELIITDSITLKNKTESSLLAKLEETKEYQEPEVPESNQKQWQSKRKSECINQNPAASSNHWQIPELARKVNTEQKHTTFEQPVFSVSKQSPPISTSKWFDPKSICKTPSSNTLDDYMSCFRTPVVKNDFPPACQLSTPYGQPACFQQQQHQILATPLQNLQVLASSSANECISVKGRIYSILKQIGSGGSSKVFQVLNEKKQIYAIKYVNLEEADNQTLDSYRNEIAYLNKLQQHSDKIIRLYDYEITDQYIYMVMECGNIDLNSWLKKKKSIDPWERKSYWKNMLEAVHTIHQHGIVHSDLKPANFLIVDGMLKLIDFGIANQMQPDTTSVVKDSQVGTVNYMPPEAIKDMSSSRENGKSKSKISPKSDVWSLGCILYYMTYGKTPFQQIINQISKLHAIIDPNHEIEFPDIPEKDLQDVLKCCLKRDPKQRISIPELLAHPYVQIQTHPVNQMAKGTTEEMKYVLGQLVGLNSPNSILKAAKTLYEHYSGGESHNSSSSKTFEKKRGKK

[15] = system: T6, Receptor-type tyrosine-protein kinase FLT3 (Homo sapiens), P36888 [D835Y]; conditions: at 1 µM
T6 sequence (whole entry): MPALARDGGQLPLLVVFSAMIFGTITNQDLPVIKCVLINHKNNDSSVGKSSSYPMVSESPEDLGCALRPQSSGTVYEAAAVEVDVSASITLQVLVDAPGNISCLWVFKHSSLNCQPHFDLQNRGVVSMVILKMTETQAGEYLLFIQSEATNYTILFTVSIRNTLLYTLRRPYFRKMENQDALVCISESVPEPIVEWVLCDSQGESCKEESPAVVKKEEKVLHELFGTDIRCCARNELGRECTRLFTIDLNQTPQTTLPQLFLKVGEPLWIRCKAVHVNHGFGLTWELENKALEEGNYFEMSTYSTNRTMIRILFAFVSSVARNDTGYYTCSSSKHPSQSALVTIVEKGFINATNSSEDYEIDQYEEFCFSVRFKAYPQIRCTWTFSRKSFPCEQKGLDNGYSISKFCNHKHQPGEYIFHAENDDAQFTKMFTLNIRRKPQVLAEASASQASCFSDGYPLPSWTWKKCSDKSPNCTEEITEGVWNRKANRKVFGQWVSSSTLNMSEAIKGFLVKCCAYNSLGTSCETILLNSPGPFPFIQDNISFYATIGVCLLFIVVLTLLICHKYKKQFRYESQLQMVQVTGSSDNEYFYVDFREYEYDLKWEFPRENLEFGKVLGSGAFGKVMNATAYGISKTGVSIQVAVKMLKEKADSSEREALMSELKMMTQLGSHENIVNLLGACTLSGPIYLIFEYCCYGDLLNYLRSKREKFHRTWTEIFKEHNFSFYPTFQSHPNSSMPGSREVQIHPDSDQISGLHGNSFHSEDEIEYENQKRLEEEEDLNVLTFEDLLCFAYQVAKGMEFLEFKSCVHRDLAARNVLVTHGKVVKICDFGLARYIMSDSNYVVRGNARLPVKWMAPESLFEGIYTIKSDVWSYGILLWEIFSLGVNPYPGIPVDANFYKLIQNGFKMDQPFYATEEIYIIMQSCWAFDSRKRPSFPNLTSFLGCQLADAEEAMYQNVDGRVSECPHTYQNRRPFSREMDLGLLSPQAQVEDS

[16] = molecular target: Vascular endothelial growth factor receptor 3 (Homo sapiens) (UniProt P35916); conditions: at 0.1 µM
Sequence of Vascular endothelial growth factor receptor 3 (Homo sapiens) (P35916 whole entry): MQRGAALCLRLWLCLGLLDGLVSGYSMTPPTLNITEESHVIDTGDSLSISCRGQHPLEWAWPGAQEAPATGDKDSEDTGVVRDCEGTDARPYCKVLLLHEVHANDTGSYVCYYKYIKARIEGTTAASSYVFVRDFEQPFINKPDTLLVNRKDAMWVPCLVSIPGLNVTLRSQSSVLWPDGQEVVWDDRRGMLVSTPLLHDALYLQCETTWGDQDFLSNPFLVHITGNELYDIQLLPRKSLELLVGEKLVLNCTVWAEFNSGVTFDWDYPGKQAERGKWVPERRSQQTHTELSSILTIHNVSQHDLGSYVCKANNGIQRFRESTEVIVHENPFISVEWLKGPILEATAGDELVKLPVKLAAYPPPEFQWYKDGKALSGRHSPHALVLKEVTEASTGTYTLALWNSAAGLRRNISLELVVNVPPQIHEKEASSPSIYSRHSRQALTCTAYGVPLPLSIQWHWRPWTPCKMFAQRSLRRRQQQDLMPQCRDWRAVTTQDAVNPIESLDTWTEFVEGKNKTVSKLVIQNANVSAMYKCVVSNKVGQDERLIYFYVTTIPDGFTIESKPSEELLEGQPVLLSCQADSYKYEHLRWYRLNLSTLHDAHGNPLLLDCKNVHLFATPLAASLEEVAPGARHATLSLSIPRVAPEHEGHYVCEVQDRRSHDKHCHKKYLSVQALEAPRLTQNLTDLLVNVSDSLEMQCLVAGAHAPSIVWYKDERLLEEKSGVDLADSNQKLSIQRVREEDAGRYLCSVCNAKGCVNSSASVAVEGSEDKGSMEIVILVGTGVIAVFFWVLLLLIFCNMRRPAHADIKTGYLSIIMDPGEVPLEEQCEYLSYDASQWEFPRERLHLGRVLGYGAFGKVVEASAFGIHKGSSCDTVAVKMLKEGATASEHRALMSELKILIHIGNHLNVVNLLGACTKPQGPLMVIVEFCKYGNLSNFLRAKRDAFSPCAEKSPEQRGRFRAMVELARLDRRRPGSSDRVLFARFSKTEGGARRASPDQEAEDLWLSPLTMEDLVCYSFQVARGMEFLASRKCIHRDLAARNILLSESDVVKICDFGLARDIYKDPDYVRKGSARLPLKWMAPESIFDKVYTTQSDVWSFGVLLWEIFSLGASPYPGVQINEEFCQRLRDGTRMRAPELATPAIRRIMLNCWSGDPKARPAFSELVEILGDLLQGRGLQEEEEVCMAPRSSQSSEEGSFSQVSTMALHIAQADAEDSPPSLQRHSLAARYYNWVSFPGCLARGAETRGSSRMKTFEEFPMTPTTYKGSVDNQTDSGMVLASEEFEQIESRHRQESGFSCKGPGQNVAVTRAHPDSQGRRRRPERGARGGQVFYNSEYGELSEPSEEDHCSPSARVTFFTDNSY

[17] = molecular target: Vascular endothelial growth factor receptor 3 (Homo sapiens) (UniProt P35916); conditions: at 1 µM
[18] = molecular target: Macrophage colony-stimulating factor 1 receptor (Homo sapiens) (UniProt P07333); conditions: at 0.1 µM
Sequence of Macrophage colony-stimulating factor 1 receptor (Homo sapiens) (P07333 whole entry): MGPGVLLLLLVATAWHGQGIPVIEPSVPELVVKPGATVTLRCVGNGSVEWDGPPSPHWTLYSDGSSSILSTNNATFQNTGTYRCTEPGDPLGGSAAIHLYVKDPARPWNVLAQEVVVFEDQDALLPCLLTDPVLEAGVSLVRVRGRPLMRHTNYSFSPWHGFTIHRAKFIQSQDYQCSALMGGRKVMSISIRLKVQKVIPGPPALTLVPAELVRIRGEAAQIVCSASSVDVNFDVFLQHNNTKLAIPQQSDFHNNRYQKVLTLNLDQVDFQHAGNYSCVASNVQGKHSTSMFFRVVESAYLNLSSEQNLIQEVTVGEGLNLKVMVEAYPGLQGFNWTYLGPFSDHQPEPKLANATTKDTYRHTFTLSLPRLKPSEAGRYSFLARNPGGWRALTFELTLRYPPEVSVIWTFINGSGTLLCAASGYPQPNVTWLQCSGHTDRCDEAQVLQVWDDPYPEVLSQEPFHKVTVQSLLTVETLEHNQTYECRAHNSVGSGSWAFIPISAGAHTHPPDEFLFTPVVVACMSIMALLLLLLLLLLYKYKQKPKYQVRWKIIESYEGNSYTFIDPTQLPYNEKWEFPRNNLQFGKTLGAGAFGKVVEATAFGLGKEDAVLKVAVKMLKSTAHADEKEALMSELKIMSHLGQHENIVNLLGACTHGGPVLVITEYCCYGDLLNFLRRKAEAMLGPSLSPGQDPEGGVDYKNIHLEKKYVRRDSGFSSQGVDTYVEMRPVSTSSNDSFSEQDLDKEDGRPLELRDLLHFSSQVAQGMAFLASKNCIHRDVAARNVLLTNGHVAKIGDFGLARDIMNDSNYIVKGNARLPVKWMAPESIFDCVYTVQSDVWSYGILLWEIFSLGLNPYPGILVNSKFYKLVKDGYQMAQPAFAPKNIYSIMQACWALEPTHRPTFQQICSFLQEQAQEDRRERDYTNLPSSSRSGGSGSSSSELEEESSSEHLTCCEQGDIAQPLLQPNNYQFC

[19] = molecular target: Macrophage colony-stimulating factor 1 receptor (Homo sapiens) (UniProt P07333); conditions: at 1 µM
[20] = molecular target: Tyrosine-protein kinase Fyn (Homo sapiens) (UniProt P06241); conditions: at 0.1 µM
Sequence of Tyrosine-protein kinase Fyn (Homo sapiens) (P06241 2-537 limits assumed): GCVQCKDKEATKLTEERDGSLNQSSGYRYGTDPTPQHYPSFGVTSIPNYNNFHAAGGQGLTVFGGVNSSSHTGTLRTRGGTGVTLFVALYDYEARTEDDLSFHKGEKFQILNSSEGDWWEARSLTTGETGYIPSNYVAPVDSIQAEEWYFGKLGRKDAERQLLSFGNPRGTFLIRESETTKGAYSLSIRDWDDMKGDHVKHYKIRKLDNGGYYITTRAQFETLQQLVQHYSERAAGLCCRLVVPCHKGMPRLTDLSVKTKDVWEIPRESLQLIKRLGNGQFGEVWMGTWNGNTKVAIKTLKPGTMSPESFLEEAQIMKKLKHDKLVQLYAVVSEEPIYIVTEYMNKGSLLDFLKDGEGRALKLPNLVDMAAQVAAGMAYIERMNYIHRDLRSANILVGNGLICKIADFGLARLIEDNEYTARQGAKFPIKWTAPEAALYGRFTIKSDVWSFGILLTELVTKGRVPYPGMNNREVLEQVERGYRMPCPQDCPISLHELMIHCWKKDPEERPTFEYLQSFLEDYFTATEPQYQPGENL

Compound | inhibition [1] | inhibition [2] | inhibition [3] | inhibition [4] | inhibition [5] | inhibition [6] | inhibition [7] | inhibition [8] | inhibition [9] | inhibition [10] | inhibition [11] | inhibition [12] | inhibition [13] | inhibition [14] | inhibition [15] | inhibition [16] | inhibition [17] | inhibition [18] | inhibition [19] | inhibition [20]
Nc1nc(-c2cccc(Cl)c2)c(-c2ccc3ncccc3n2)s1 | 8.93% | 2.49% | 6.68% | 5.95% | 4.63% | 3.94% | 6.59% | 1.99% | 4.09% | 6.55% | 12.5% | 3.47% | 4.49% | 14% | 0.82% | 0.27% | 9.77% | 1.82% | 2.3% | 4.49%
CCCN(CCS(C)(=O)=O)Cc1ccc(-c2ccc3ncnc(Nc4ccc(OCc5cccc(F)c5)c(Cl)c4)c3c2)o1 | 1.08% | 2.4% | 2.96% | 3.32% | 3.71% | -0.2% | 0.97% | 3.69% | 3.24% | 6.94% | 4.13% | 1.28% | 1.62% | 2.14% | 0.99% | -1.86% | -0.27% | 0.78% | 1% | 1.13%
